Out of some 360,000 compounds screened, about 17,000 (4.7%) were called active. About 5% were inconclusive and are not listed. What follows is part of a selection rich in actives, with near analogues and random picks from the rest. A number with no mark means an inactive call. Rule as the data show it: active = activity change below about -50%; inconclusive = mostly about -30% to -49%; inactive = weaker than that.
% is scaled to controls: 0 for no effect and ±100 for the full control effect.

A short description of this assay: qHTS for Inhibitors of Inflammasome Signaling: IL-1-beta AlphaLISA Primary Screen. To be noted: THP-1 LPS/ATP IL-1B secretion, 16 h; at 57.5 µM, hits give low values. An excerpt:
Inflammasomes are a set of intracellular multi-protein complexes that enable autocatalytic activation of inflammatory caspases and drive the innate immune response to counter harmful agents. […] A qHTS assay, based on AlphaLISA technology, was developed to screen the Molecular Libraries Small Molecule Repository (MLSMR) to look for novel inflammasome inhibitors. The assay detects IL-1B using AlphaLISA anti-IL-1B acceptor and donor beads. A decreased emission signal, indicating reduced IL-1B secretion, is the desired outcome for this assay. NIH Chemical Genomics Center [NCGC] NIH Molecular Libraries Probe Centers Network [MLPCN] MLPCN Grant: MH095513 Assay Provider: Shyam Biswal Ph.D., Johns Hopkins University Immunity. 2012 Jul 27;37(1):85-95. PMID: 22819042 [2] Curr Pharm Des. 2012;18(16):2320-8. PMID: 22390695
Three microliters containing 3000 THP-1 cells were dispensed into the wells of solid, white, tissue culture treated Greiner 1,536-well plates. Library compounds and positive control, Glyburide, were pin-transferred (23 nL) by a Kalypsys pin-tool equipped with a 1,536-pin array, resulting in final compound concentration ranges of 2.5 nM to 57.5 uM. After 1 hr of cell culture incubation (37 °C, 5% CO2), 1 microL of 1 microg/mL lipopolysaccharide (250 ng/mL, final) and 5 mM ATP (1.25 mM, final) were added to stimulate the cells. After 16 hr of cell culture incubation with the compounds, 1.5 uL of anti-IL-1B acceptor beads (6 ug/mL, final) and biotinylated antibody (0.6 nM, final) were added to the plate, followed by a 1 hr incubation at ambient temperature. To detect the secreted IL-1B, 1.5 uL of AlphaLISA SA-Donor beads (24 ug/mL, final) were added, followed by 30 min of incubation in the dark at ambient temperature. The AlphaLISA signal was read by a PerkinElmer EnVision plate reader with an ultrasensitive luminescence detector and 1536 Plate HTS AlphaScreen aperture (excitation of 680nm and emission of 615nm).
Take `CCN(CC)CCOC(=O)c1ccc(NC(=O)CNC(=O)c2ccccc2)cc1`: the activity change is 7.44%.

Regarding `O=C(C(=O)N1CCC(c2ccccc2)CC1)c1ccccc1`, the activity change was 27.9%.

In the case of `O=C(OCCOc1ccccc1Cl)c1cc(S(=O)(=O)N2CCCCC2)ccc1N1CCOCC1`, the activity change was 11.6%.

For `N#C/C(=C\c1ccccc1C(F)(F)F)C(=O)Nc1ccccc1F`, the activity change was -50.4% (active).

In the case of `COc1cccc(-c2cc(NC(C)=O)c3ncc(-c4cccc(C(C)=O)c4)n3c2)c1`, the activity change is 7.02%.

Regarding `CN(C)c1ccc(/C=N/NC(=O)C(O)c2ccc(Br)cc2)cc1` (centres undefined), the activity change was -3.94%.

Turning to `O=C1[C@@H](c2ccccc2)[C@@H](c2ccccc2)N1c1cccnc1`, the activity change is -68.8% (active).

As to `COc1cc(CCC(=O)N2CCN(c3ccccc3Cl)CC2)cc(OC)c1OC`, the activity change was 7.36%.

Turning to `CCOc1cc(/C=C(/C#N)c2ccc(Cl)cc2)cc(Cl)c1OCC(=O)O`, the activity change is 31.7%.

Take `CCCCCn1nnnc1-c1nc2cc3ccccc3cc2[nH]c1=O`: the activity change is 1.49%.

Turning to `CC(C)n1ncc2c(C(=O)N3CCN(Cc4cccs4)CC3)cc(C3CC3)nc21`, the activity change was -6.72%.

Regarding `COc1ccc(S(=O)(=O)N[C@@H]2C=C[C@@H](CC(=O)N3CCc4ccccc4C3)O[C@@H]2CO)cc1`, the activity change is 12.3%.

`CN(CC(=O)Nc1c(Cl)cccc1Cl)C(=O)CNC(=O)C1CCCCC1`: the activity change entry is “inactive”.

As to `CSc1ccc(CNC(=O)C2(C)CCCN2C)cc1` (centres undefined), the activity change is -5.74%.

As for `O=C(O)c1cccc2c1C(=O)N(C1CCCC1)C2`, the activity change is -1.11%.

On to `COc1ccc(C(=O)NC2CCCc3c2cnn3-c2cccc(C)c2C)c(OC)n1` (centres undefined), for which the activity change was -78.6% (active).

`CCOC(=O)c1c(NC(=O)CCl)sc(C(=O)N(CC)CC)c1C`: the activity change was -99.1% (active).

Turning to `Cc1cccc(NC(=O)c2ccc([N+](=O)[O-])o2)c1`, the activity change was -102% (active).

On to `COc1cc(CC(=O)NCc2cccs2)cc(OC)c1OC`, for which the activity change was 0%.

For `O=C(Nc1ccc(C(=O)O)cc1)/C(=C\c1ccccc1)NC(=O)c1ccc(Br)cc1`, the activity change was -0.689%.

For the molecule `CN(C)CCNC(=O)Nc1cccc(Cl)c1Cl`, the activity change was 2.19%.

As for `CC(C)OC(=O)CC(=O)CC(O)c1cccc([N+](=O)[O-])c1` (centres undefined), the activity change was 19.7%.

For `CCOC(=O)C(=Cc1ccccc1OC)C(=O)OCC`, the activity change is -99.3% (active).

In the case of `O=C(NCc1ccccc1)C1=C[C@H](C2CC2)C[C@H](OCc2ccc(CO)cc2)O1`, the activity change was -25.1%.

For `CC(=O)Nc1ccc(-c2ccnc3c2CC(C(=O)NC(C)C)O3)cc1` (centres undefined), the activity change was -17%.

With `CC1(C(=O)NS(=O)(=O)c2cccc(OC(F)F)c2)CCN1C(=O)COc1ccc(Cl)cc1` (centres undefined), the activity change was 48.6%.

For the molecule `Cc1cc2cc3c(cc2nc1SCC(=O)Nc1c(C)cccc1C)CCC3`, the activity change is 13%.

With `CCCCNS(=O)(=O)CCNCc1ccccc1OC`, the activity change is 3.56%.

With `COC(=O)c1ccccc1NC(=O)Cc1ccccc1OC`, the activity change is 7.67%.

In the case of `Cn1c(=O)c2c(nc(SCCNS(=O)(=O)c3ccccc3)n2C)n(C)c1=O`, the activity change is 29.8%.

Consider `CCCc1cc(=O)oc2c(C)c(OC(C)C(=O)NCC(O)c3ccccc3)ccc12` (centres undefined), for which the activity change is -14.8%.

In the case of `OCCC1CN(Cc2ccc3nsnc3c2)CCN1C1CCCCC1` (centres undefined), the activity change is 36.7%.

On to `CCCS(=O)(=O)NC(=O)C1(C)CCCN(C(=O)c2ccnc(Cl)c2)C1` (centres undefined), for which the activity change is 15.3%.

`CCc1cc(-c2nnn(CCC3COCCO3)c2CC)ccc1-c1cn(Cc2ccc3ccccc3c2)nn1` (centres undefined): the activity change was 52.6%.

Take `COc1ccc(Cl)cc1NC(=O)CN(C)C(=O)c1cc2ccccc2cc1OC`: the activity change is 5.95%.

Turning to `Cc1ccc(C)c(NC(=S)NNC(=O)c2csc(C)c2)c1`, the activity change is 12.4%.

For `CC1CCCCN1CCCNC(=O)Cn1ncc2c([nH]c3ccccc32)c1=O` (centres undefined), the activity change is 14.3%.

Consider `Cc1csc(=O)n1CCC(=O)OCC(=O)Nc1ccc(N2CCOCC2)cc1`, for which the activity change is 0%.

For the molecule `OC(c1ccc(Cl)c(F)c1)c1ncc(-c2ccccc2Cl)[nH]1` (centres undefined), the activity change is 1.76%.

In the case of `C[C@@H]1Cn2cnc(C(=O)Nc3ccc(CNC(=O)OC(C)(C)C)cc3)c2C(=O)N1`, the activity change was -13.5%.

Take `Cc1ccc(NC2=C(Cl)C(=O)OC2OC(=O)c2ccccc2C)cc1` (centres undefined): the activity change was -89.8% (active).

For the molecule `CN(O)C(=S)c1ccccc1`, the activity change is -116% (active).

With `Cc1nc2ccccc2nc(C)c1=NOCc1ccc(Cl)cc1Cl`, the activity change is 0%.

In the case of `Cc1ccc(-c2cnc(C(O)c3cc(Cl)cc(Cl)c3)[nH]2)cc1` (centres undefined), the activity change is 6.64%.

Turning to `O=C(Nc1nnc(-c2ccccc2)o1)c1cc(-c2cccs2)nc2ccccc12`, the activity change is 23%.

As for `Cc1cc(C(=O)NC2CCN(Cc3ccccc3)CC2)n[nH]1`, the activity change was -8.74%.

`COc1cc2c(cc1OC)C(C)N(S(=O)(=O)c1cnc(Cl)c(Cl)c1)CC2` (centres undefined): the activity change is -97.4% (active).

Turning to `CC(=O)c1ccc2c(c1)OCCOCCOc1ccc(C(C)=O)cc1OCCOCCO2`, the activity change was 0%.

As for `CC(NC(=O)COc1ccccc1)C(=O)NC1=NCCS1` (centres undefined), the activity change is -56.1% (active).

For `COc1ccccc1Cc1c(-c2ccc(Cl)cc2)nc2ccc(Cl)cn12`, the activity change was 16.9%.

For the molecule `CC1CCN(C(=O)COC(=O)CCC(=O)c2cccs2)CC1`, the activity change is 5.83%.

As for `Cc1ccccc1NC(=O)Cn1cc(C(=O)C2CC2)c2ccccc21`, the activity change was 16.9%.

On to `COc1ccccc1-n1cnc2cc(NS(=O)(=O)c3ccccc3)ccc21`, for which the activity change is -2.81%.

As to `O=[N+]([O-])c1cc(S(=O)(=O)NCCc2ccccn2)ccc1Cl`, the activity change was -65.1% (active).

Turning to `COc1ccc2cc1Oc1ccc(cc1)C[C@H]1c3cc(c(OC)cc3CCN1C)Oc1c(O)c(OC)cc3c1[C@H](C2)N(C)CC3`, the activity change was -107% (active).

As to `Clc1cccc(-c2nc(NCC3CCCO3)c3ccccc3n2)c1` (centres undefined), the activity change was -76.8% (active).

Regarding `COc1ccc(-c2ccc(CN3C(CC(C)C)C(=O)N(Cc4cn(CC5CCCCC5)nn4)CCS3(=O)=O)cc2)cc1` (centres undefined), the activity change was 18.2%.

Turning to `CCNC(=S)Nc1ccc2c(c1)c(=O)n(C)n2Cc1ccc(Cl)cc1`, the activity change is -17.7%.

Regarding `O=C(/C=C/[C@H]1O[C@@H](n2ccc(=O)[nH]c2=O)[C@H](O)[C@@H]1O)NCc1ccccn1`, the activity change was 21.7%.

With `Cc1ccccc1N1CCN(C(=O)c2cccnc2)CC1`, the activity change was -6.96%.

Turning to `NC(=O)c1ccc(N2CCCC2)nc1`, the activity change was 5.48%.

For `COc1ccc(CCNC(=O)c2ccc(NC(=O)CC3SC(N4CCCCC4)=NC3=O)cc2)cc1OC` (centres undefined), the activity change was -53.6% (active).

On to `O=C(NNC(=O)c1ccccc1O)c1ccccc1O`, for which the activity change is 67.1%.

As for `COc1ccccc1N1CCN(/N=C/c2ccc(O)cc2O)CC1`, the activity change was -21.9%.

With `S=C(NN=Cc1ccccn1)Nc1ccccn1`, the activity change is 68.2%.

Regarding `O=C(NCc1ccccc1)C1CNCC(C(=O)NCc2ccccc2)C1` (centres undefined), the activity change is -14.4%.

For `COc1ccc(C(C#N)=C2C=CC(=NO)c3ccccc32)cc1`, the activity change is -24.6%.

For `CCN1CCCC1CNc1ncnc2c1[nH]c1ccc(F)cc12` (centres undefined), the activity change was -94.3% (active).

On to `CC(=O)c1ccc(S(=O)(=O)NCc2nnnn2-c2ccccc2)cc1`, for which the activity change was 8.11%.

As for `C/C(=N\N=C(N)N)c1ccc(Cl)cc1`, the activity change is -86.4% (active).

Turning to `CN(C)CCCN(C(=O)c1ccc(S(=O)(=O)N2CCCCCC2)cc1)c1nc2cc3c(cc2s1)OCCO3`, the activity change was -66.5% (active).

On to `COc1ccc(CN2C(=O)C(CC(=O)NC3CCCCC3)CC(C(=O)N3CCOCC3)=C2C)cc1` (centres undefined), for which the activity change is -7.47%.

For the molecule `CCCCn1c(N)c(N(CCC(C)C)C(=O)COC(=O)c2cccnc2OCC)c(=O)[nH]c1=O`, the activity change was -17.5%.

`O=C(CN1CCCCCC1)Nc1ccc(S(=O)(=O)N2CCCCC2)cc1`: the activity change was -59.2% (active).

Consider `O=C(CN1CCSCC1)N/N=C/c1ccc(F)cc1`, for which the activity change was -9.62%.

As for `CC(C)(C)NC(=O)c1cc(NC(=O)c2ccco2)cc(NC(=O)c2ccco2)c1`, the activity change was 3.33%.

For `CNc1ccc([N+](=O)[O-])cc1C(=O)O`, the activity change is 12.5%.

In the case of `CC1C(=O)N(Cc2cn(CC3CCCCC3)nn2)CCS(=O)(=O)N1Cc1ccc(-c2cccc(N(C)C)c2)cc1` (centres undefined), the activity change is 0%.

Consider `Cc1nc2nc3c(cn2n1)C(=O)CC(c1ccccc1)C3` (centres undefined), for which the activity change was 20.9%.

Take `CCC1(C)COC(c2ccc(OC)c(OC)c2)OC1` (centres undefined): the activity change was 10.5%.

Take `COC(=O)[C@]12CCCCC=C1N(Cc1ccc3c(c1)OCO3)C(=O)[C@H](CC(=O)N1CCOCC1)C2`: the activity change is -18.3%.

On to `Cc1ccc(S(=O)(=O)CCC(=O)Nc2nnc(CC(C)C)s2)cc1`, for which the activity change was -3.21%.

For `COc1ccccc1OCC(O)CN1CCOCC1` (centres undefined), the activity change was 5.64%.

As for `COc1cc(CN2CCCN(C)CC2)c([N+](=O)[O-])cc1OC`, the activity change was 26.5%.

For `COc1ccccc1C(=O)c1ccccc1C(=O)c1ccccc1`, the activity change was -7.51%.

Regarding `COc1ccc(C(O)c2nc(-c3ccc4c(c3)OCO4)cs2)cc1` (centres undefined), the activity change is -22.4%.

As for `CCn1c2ccccc2c2cc(NC(=O)C/C(C)=N/NC(=O)c3ccccc3N)ccc21`, the activity change was 25.4%.

`O=S(=O)(c1ccc(F)cc1)N1CCN(Cc2ccccc2C(F)(F)F)CC1`: the activity change is 8.37%.

Turning to `OCCNc1nc2ccccc2n1-c1ncnc2sc3c(c12)CCC3`, the activity change was 20.3%.
